# Source: PubChem BioAssay (NCATS)
# Inconclusive results are not listed. A number with no mark means an inactive call. The source made the active and inactive calls. Calls come from the whole dose curve; as a rule, active = well fitted activation curve with a large enough effect; inconclusive = small, poorly fitted or top-dose-only effect; inactive = no such curve, though single readings can be large or run the other way.
# Molecular target: Cellular tumor antigen p53 (Homo sapiens) (UniProt P04637)
# Sequence (P04637 whole entry, looked up): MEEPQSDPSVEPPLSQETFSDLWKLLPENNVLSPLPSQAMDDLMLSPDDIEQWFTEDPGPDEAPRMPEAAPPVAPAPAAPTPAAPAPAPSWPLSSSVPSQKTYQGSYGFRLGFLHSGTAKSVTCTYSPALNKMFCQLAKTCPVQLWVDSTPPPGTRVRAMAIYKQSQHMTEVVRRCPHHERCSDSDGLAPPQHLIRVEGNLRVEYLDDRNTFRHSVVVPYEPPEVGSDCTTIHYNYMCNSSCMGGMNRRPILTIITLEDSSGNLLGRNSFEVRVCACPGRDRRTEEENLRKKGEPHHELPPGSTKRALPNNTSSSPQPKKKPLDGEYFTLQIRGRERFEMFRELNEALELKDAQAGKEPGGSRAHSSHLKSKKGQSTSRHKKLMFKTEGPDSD
# Assay: Primary qHTS for small molecule compounds that upregulate eGFP-tagged delta133p53alpha (in N-terminal) cells. (AID 2060322); note: nearly all actives have a fitted effect of over 75% in size;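 for activation: cells pre-induced with doxycycline then dosed without doxycycline; series mostly up to about 56 µM; 0% = DMSO vehicle and 100% = reference activator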
# Conditions: NCI-H358 eGFP-delta133p53alpha fluorescence, 24 h; activation: active compounds read high
# Outline: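 NCI-H358 cells pre-induced 24 h with 10 ng/ml doxycycline for eGFP-delta133p53alpha, plated dox-free and exposed 24 h at 37C to titrated compounds. Fixed, Hoechst-stained; gated GFP peak intensity by laser scanning cytometry, normalized to DMSO (0%) and 57.5 uM 5-azacytidine (100%).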
# Potency is the fitted concentration of half-maximal effect.
SMILES,activation [%],Potency
Cc1[nH]cnc1CN1CCc2c(c3ccccc3n2C)C1=O,-13.4,
NS(=O)(=O)c1ccc(C(=O)O)cc1,-37.9,
CN1CCCC(CC2c3ccccc3Sc3ccccc32)C1 (stereo not given),14.2,
CC1(C)[C@@H]2CC[C@@]1(C)C(=O)C2,-0.837,
Nc1nc(Cl)nc2c1ncn2[C@@H]1O[C@H](CO)[C@@H](O)[C@H]1F,-22.8,
CC=C1C2C=C(C)CC1(N)c1ccc(=O)[nH]c1C2 (stereo not given),-14.9,
Nc1ccc(C(=O)N2CC3CC(CN(Cc4ccccc4)C3)C2)cc1,-6.21,
CC(C)=CCOc1ccc(/C=C/C(=O)c2ccc(OCC=C(C)C)cc2OCC(=O)O)cc1,-1.67,
CC(C)=CCCC(C)=CCCC(C)=CCCC(C)=CCCC(C)=CCCC(C)=CCCC(C)=CCCC(C)=CCCC(C)=CCO,8.65,
CCCC(=O)c1cc(O)c(O)cc1O,-37.9,
CC1(C)S[C@H]2[C@H](NC(=O)[C@@H](N)c3ccc(O)cc3)C(=O)N2[C@@H]1C(=O)O,-5.39,
CCCCCCCCCCCCCC(=O)OC(C)C,14.1,
O=C1NC(=O)C(=Cc2ccc(-c3ccc(F)cc3)o2)S1,-1.63,
COC(=O)C1=C(C)NC(C)=C(C(=O)OCC(C)=O)C1c1ccccc1[N+](=O)[O-] (stereo not given),1.69,
CC(C)(C)NCC(O)COc1ccccc1OCC1CCCO1 (stereo not given),10.9,
C[C@@H]1C[C@H]2[C@@H]3CCC4=CC(=O)C=C[C@]4(C)[C@@]3(F)[C@@H](O)C[C@]2(C)[C@H]1C(=O)CO,0.837,
CN1Cc2cc(C(=O)N3CCC(C4CCNCC4)CC3)ccc2N[C@@H](CC(=O)O)C1=O,20.1,
O=c1cc(-c2ccccc2)oc2c(O)c(O)ccc12,-43.5,
CCN(CC)CCc1nc(-c2ccccc2)no1,-25.1,
Nc1c(CC(=O)O)cccc1C(=O)c1ccc(Br)cc1,-3.95,

SMILES,activation [%],Potency
COc1ccc2nc(NC(=O)Nc3ccccc3)sc2c1,-19.8,
NC(CSCC(=O)O)C(=O)O (stereo not given),-5.08,
NC(CO)(CO)CO,-22,
N[C@@H](Cc1cc(I)c(O)c(I)c1)C(=O)O,4.18,
C[N+]1(CC2COC(c3ccccc3)(C3CCCCC3)O2)CCCCC1 (stereo not given),10.9,
CC(C)N(CC[C@H](c1ccccc1)c1cc(CO)ccc1O)C(C)C,16.8,
COc1ccc(S(=O)(=O)Nc2nnc(CC(C)C)s2)cc1,-11.7,
Cc1[nH]c(C=C2C(=O)Nc3ccccc32)c(C)c1CCC(=O)O,,24.3 µM (active)
CC(=O)N(CC(O)CN(C(C)=O)c1c(I)c(C(=O)NCC(O)CO)c(I)c(C(=O)NCC(O)CO)c1I)c1c(I)c(C(=O)NCC(O)CO)c(I)c(C(=O)NCC(O)CO)c1I (stereo not given),-16.7,
CC(=O)Nc1ccc(CC(=O)O)cc1,6.21,
CCOC(=O)CN1CCCC1=O,-0.837,
O=Cc1ccc(O)c(O)c1O,-4.18,
CC(=O)Nc1ncc([N+](=O)[O-])s1,-1.69,
C[C@@H]1[C@H](C)CC[C@]2(C(=O)O)CC[C@]3(C)C(=CC[C@@H]4[C@@]5(C)C[C@@H](O)[C@H](O)[C@@](C)(CO)[C@H]5CC[C@]43C)[C@@H]12,36.3,
C[C@H](Cn1cnc2c(N)ncnc21)OCP(=O)(O)O,61.4,
CSc1ccc(/C=C2/C(C)=C(CC(=O)O)c3cc(F)ccc32)cc1,-8.47,
Nc1ccc(S(=O)(=O)Nc2cnc3ccccc3n2)cc1,-24.3,
O=C(Nc1ccc(Cl)c(Cl)c1)C1CC1,-7.53,
CCCNC(C)C(=O)Nc1c(C)csc1C(=O)OC (stereo not given),-37.9,
Cc1nc(C2CCCCC2)c(-c2ccc(S(N)(=O)=O)c(F)c2)o1,19.2,
